From PubChem BioAssay AID624483 (NMMLSC, 2012)
In all, about 360,000 compounds went through this assay and about 11,000 (3.1%) were called active. Not shown: some 2% with an inconclusive outcome. Cut-off read from the data, not from the text of the source: active = fluorescence intensity above about 16000; inconclusive = no clear call, values can overlap the other calls; inactive = below that. The entries come from a sample that favours actives as a whole.

Assay: counter-screen for toxin protease inhibitors: compound fluorescence, primary screen, artefact control for toxin protease inhibitor project, biochemical, multiplex microsphere, HTS (AID 624483)
Conditions: compound autofluorescence counterscreen, microsphere flow cytometry; stronger effect = higher value

| Compound | fluorescence intensity |
| --- | --- |
| CSc1ccc(CN2CCC2(C)C(=O)NCc2ccccc2Br)cc1 (configuration not stated) | 3880 (inactive) |
| O=c1[nH]c(=O)n(Cc2ccco2)c2c1C(C(F)(F)F)(C(F)(F)F)N=C(c1ccco1)N2 | 24800 (active) |
| CCOC(=O)N1CCC(NC(=O)CCc2cn(C)c3ccccc23)CC1 | 22900 (active) |
| COc1ccccc1N1CCN(C(=O)c2cc(-c3ccc(Cl)c(Cl)c3)on2)CC1 | 16600 (active) |
| CCCC(=O)N1c2ccccc2NC2=C(C(=O)CCC2)C1c1ccc(F)cc1 (configuration not stated) | 6490 (inactive) |
| CCn1ncc(C2=NOC(C(=O)N3CCN(c4ccccc4)CC3)C2)c1C (configuration not stated) | 9650 (inactive) |
| Cc1cc(N2CCN(Cc3ccc4c(c3)OCO4)CC2)n2ncnc2n1 | 21200 (active) |
| Oc1ccc2ccc3cccc[n+]3c2c1 | 4220 (inactive) |
| O=C(Nc1ccc(C(=O)N2CCOCC2)cc1)Nc1cccc(C(F)(F)F)c1 | 6040 (inactive) |
| CC1C/C(=N/NC(=O)c2cccs2)CC(C)(C)C1 (configuration not stated) | 23000 (active) |
| Cc1nc(SC(C)C)[nH]c(=O)c1Cc1ccccc1 | 23800 (active) |
| C=CCN(CC=C)S(=O)(=O)c1ccc(C(=O)Nc2nc3c(s2)CCc2ccccc2-3)cc1 | 11000 (inactive) |
| COc1ccc(CCNC(=O)COC(=O)/C=C/c2cccs2)cc1OC | 3190 (inactive) |
| CCOc1ccc(C(=O)Nc2nccs2)cc1[N+](=O)[O-] | 2430 (inactive) |
| Cc1cc(C)c(S(=O)(=O)NN=C2c3ccccc3[C@H]3Cc4csc[n+]4[C@@H]23)c(C)c1 | 5040 (inactive) |
| Cc1nc(SCC(=O)N2CCc3ccccc3C2)c2c(C)c(C)sc2n1 | 5870 (inactive) |
| CCC(C(=O)N1CCN(S(=O)(=O)c2sc(C(=O)O)c(C)c2C(=O)O)CC1)c1ccccc1 (configuration not stated) | 9090 (inactive) |
| COC(=O)c1ccccc1Sc1c(/C=N/OCc2ccc(Cl)cc2)c(C(F)(F)F)nn1C | 2910 (inactive) |
| CCn1c(CNC(=O)c2cc(OC)c(OC)c(OC)c2)cc2cc(C)ccc21 | 3780 (inactive) |
| COc1ccc2c(c1OC)C(=O)OC2Nc1nc(-c2ccccc2)cs1 (configuration not stated) | 2960 (inactive) |
| Cc1nc2c(-c3ccc(F)cc3)c(C)nn2c(C)c1CCC(=O)NCc1ccco1 | 5410 (inactive) |

| Compound | fluorescence intensity |
| --- | --- |
| CNC(=S)N1N=C(c2ccccc2)CC1c1ccc(Br)cc1 (configuration not stated) | 23900 (active) |
| O=C(CCC(=O)Nc1ccccc1)N/N=C/c1ccccc1F | 2560 (inactive) |
| CCn1c(=O)cc(SCC(=O)NCc2ccc3c(c2)OCO3)c2ccccc21 | 23400 (active) |
| COc1cccc(C(=O)OCc2cc(=O)oc3c(C)c(C)ccc23)c1OC | 5450 (inactive) |
| Cn1cc(CCC(=O)NC2CC2)c2ccccc21 | 3960 (inactive) |
| Cn1ncc2c(Nc3cccc4ccccc34)ncnc21 | 3210 (inactive) |
| CC1CC(=NNC(=O)C2COc3ccccc3O2)CC(C)(C)C1 (configuration not stated) | 4030 (inactive) |
| COc1ccc2c(c1)C(C)=CC(C)(C)N2C(=O)Nc1ccccc1 | 2880 (inactive) |
| O=C(CSc1nnc(-c2cnccn2)n1Cc1ccco1)c1ccc(Cl)c(Cl)c1 | 9950 (inactive) |
| Cc1cccc(C)c1N1CCN(S(=O)(=O)N2CCCCC2)CC1 | 3490 (inactive) |
| CN(C(=O)c1c(Cl)cnn1C)C12CC3CC(CC(C3)C1)C2 | 2490 (inactive) |
| COc1cccc(C(NC(C)=O)c2nc(-c3ccccc3OC)cs2)c1 (configuration not stated) | 3680 (inactive) |
| Cc1nc2ncnn2c(C)c1CCC(=O)N1CCN(C(=O)c2ccco2)CC1 | 23100 (active) |
| Nc1nc(SC23CC4CC(CC(C4)C2)C3)ns1 | 3930 (inactive) |
| Cc1onc(-c2c(F)cccc2Cl)c1C(=O)OCC(=O)N1C(C)CCCC1C (configuration not stated) | 3180 (inactive) |
| CCCC(=O)Nc1cccc(NC(=S)NC(=O)C(C)Oc2ccc(Cl)cc2Cl)c1 (configuration not stated) | 2030 (inactive) |
| CC1(C)Cc2ccccc2-c2[nH]c(=S)[nH]c(=O)c21 | 4400 (inactive) |
| CN(C)CCN(Cc1ccccc1)S(=O)(=O)c1csc(C(N)=O)c1 | 5470 (inactive) |
| CCC1(C)Cc2c(sc3nnn(CC(=O)Nc4ccc(Cl)cc4)c(=O)c23)CO1 (configuration not stated) | 22700 (active) |
| O=C(CSc1nnc(COc2ccc(Cl)cc2)n1Cc1ccco1)N1CCNC1=O | 5560 (inactive) |
| CCOC(=O)N1CCN(C(=O)C[C@@H]2C[C@@]3(C(=O)OC)CCCCC=C3N(CCC3=CCCCC3)C2=O)CC1 | 5780 (inactive) |

| Compound | fluorescence intensity |
| --- | --- |
| C[C@@H]1CN([C@@H](C)CO)C(=O)c2cc(Br)cnc2O[C@H]1CN(C)Cc1ccc(-c2ccccc2)cc1 | 2930 (inactive) |
| CCOc1ccc(NC(=S)N2CCCCCC2)cc1 | 4120 (inactive) |
| CCOc1ccc(N(CC(=O)Nc2cccc(OC)c2)S(C)(=O)=O)cc1 | 4460 (inactive) |
| COc1ccc(OC)c(NC(=O)C2(C)CCN2C(=O)Cc2ccccc2)c1 (configuration not stated) | 3710 (inactive) |
| Cc1ccccc1C(=O)NNC(=O)CN1C(=O)c2ccccc2C1=O | 2780 (inactive) |
| COC(=O)c1ccc(C(=O)Nc2cc(Cl)ccc2Cl)cc1NC(=O)c1ccccc1C | 23700 (active) |
| CC1(C(=O)NS(=O)(=O)c2cccc(OC(F)F)c2)CCN1C(=O)COc1ccc(Cl)cc1 (configuration not stated) | 2870 (inactive) |
| Cc1cc(Br)cn2c(Cc3cccc(F)c3)c(-c3cccc(Br)c3)nc12 | 5680 (inactive) |
| O=C(NCCO)c1cccc(-c2cccc3nccn23)c1 | 3960 (inactive) |
| Clc1ccc(-c2nnc(SCc3nc4ccccc4s3)o2)cc1 | 2530 (inactive) |
| CC(Nc1nc(N2CCOCC2)nc2ccccc12)c1ccccc1 (configuration not stated) | 4260 (inactive) |
| O=C(NNS(=O)(=O)c1c(F)cc(F)c(Cl)c1F)C12CC3CC(CC(C3)C1)C2 | 4000 (inactive) |
| O=C(COc1ccc(Cl)cc1Cl)NCCCNC(=O)c1cnccn1 | 3160 (inactive) |
| CC(C)C1Cc2[nH][nH]c(=O)c2C(c2ccc(Cl)cc2)O1 (configuration not stated) | 5700 (inactive) |
| O=C(O)c1cc(S(=O)(=O)NC2CCCc3ccccc32)ccc1O (configuration not stated) | 3070 (inactive) |
| CC1(C(=O)Nc2cccc3c2CCCC3)CCN1C(=O)CCc1ccc(Cl)cc1Cl (configuration not stated) | 3570 (inactive) |
| CCN(CC(=O)Nc1ccc(OC)cc1)C(=O)c1ccc(Cl)c(S(=O)(=O)N2CCCC2)c1 | 3470 (inactive) |
| Nc1c(NCCc2ccccc2)c2ccccc2oc1=O | 3190 (inactive) |
| COc1ccc(-c2cc(NC(C)=O)c3ncc(-c4cc(OC)c(OC)c(OC)c4)n3c2)cn1 | 2720 (inactive) |
| CN(C)c1ccnc(Oc2ccc(F)cc2)c1C#N | 8110 (inactive) |
